The text below walks through data of PubChem BioAssay (EPA / NIEHS).

Results filed as inconclusive are left out. The source made the active and inactive calls. How the source made its calls, unless noted: active means hit-call score of the fitted dose curve at least 0.9, where 1 is the maximum; inconclusive means response in the unintended direction; inactive means score below 0.9.

As usually defined, the AC50 is the concentration at which the activity in the assay is half-maximal.

Assay [1] can be described thus: IUF_NPC4_neurite_length_120hr: Leibniz Research Institute for Environmental Medicine (IUF) 120-hour Neuronal Morphology Assay for Neurite Length (NPC4) (AID 2284302; active means hit-call score of the fitted dose curve at least 0.9, where 1 is the maximum; inactive means score below 0.9). A digest of the protocol: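 hNPC spheres (0.3 mm, fetal brain GW 16-19) on PDL/laminin, DMEM:F12 3:1 + 1% N2, 37C 5% CO2; 7 concs + solvent control, day 0-5, half medium change d3; fix 120 h, TUBB3 ICC, mean neurite length um vs DMSO.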

The nature of assay [2]: IUF_NPC5_oligodendrocyte_differentiation_120hr: Leibniz Research Institute for Environmental Medicine (IUF) 120-hour Oligodendrocyte Differentiation Assay (NPC5) (AID 2284304).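 Further: share of O4-positive cells among Hoechst nuclei found by CNN image analysis.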 A digest of the protocol: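 After plating on poly-D-lysine/laminin, fetal-derived hNPC spheres differentiated for 120 h at 37C in compound-containing N2 medium, refreshed by half on day 3. O4 immunostaining over Hoechst nuclei in the migration zone gave oligodendrocyte percentage relative to DMSO.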

A short description of assay [3]: IUF_NPC4_neurite_area_120hr: Leibniz Research Institute for Environmental Medicine (IUF) 120-hour Neuronal Morphology Assay for Neurite Area (NPC4) (AID 2284305). As for the experimental part:
IUF_NPC2-5 is a cell-based, multiplexed assay that uses hNPC, a human primary neural progenitor cells, with measurements taken at 72 or 120 hours after chemical dosing in a 96-well plate. Human neural progenitor cells (hNPC) are generated from human fetal brain cortex at gestational week (GW) 16-19. In the neural progenitor cell migration and differentiation assay (NPC2-5), hNPCs grown as spheres are plated on an extracellular matrix and migrate and differentiate out of the sphere core. The processes radial glia migration, neuronal and oligodendrocyte migration as well as neuronal differentiation, neuronal morphology and oligodendrocyte differentiation are studied using automated phase contrast imaging and automated fluorescence imaging in combination with high content image analysis. In parallel, the cell viability is assessed using an alamar blue viability assay and the cytotoxicity using a lactate dehydrogenase dependent membrane integrity assay.IUF_NPC4_neurite_area_120hr is one of 12 assay components measured from the IUF_NPC2-5 assay. The neurite area at 120 hr is the mean area in pixel (without nuclei) of all neurons (see IUF_NPC3_neuronal_differentiation_120hr) that are identified by the skeletonization algorithm in Omnisphero.Data from the IUF_NPC4_neurite_area_120hr component was analyzed at the endpoint IUF_NPC4_neurite_area_120hr in the positive analysis fitting direction relative to DMSO as the negative control and baseline of activity. Using a type of differentiation reporter, loss-of-signal activity can be used to understand developmental effects.
(§1) Culture protocol: After the cell expansion period the cells are cultured for up to four weeks in which they are passaged every week as described in 3.6. Between one to three days after passaging spheres at a size of 0.3 mm are picked for the test method. For the assessment of neural progenitor cell migration and differentiation, the spheres are plated on poly-D-lysine/laminin coated 96-well flat bottom plates in differentiation medium (N2) to initiate migration and differentiation. Thereby one 0.3 mm big sphere is plated in the middle of a well. The differentiation medium consists of DMEM and Ham's F12 at a ratio of 3 to 1 supplemented with 1% N2 and 1% penicillin and streptomycin. Within 5 days NPCs radially migrate out of the sphere core and differentiate into radial glia cells (nestin positive), neurons (TUBB3 positive), oligodendrocytes (O4 positive) and astrocytes (GFAP positive). Cultivation during the test method is performed at 37C and 5% CO2 at a ph of 7.2-7.6.Exposure: 0.3 mm big hNPC are plated in the already prepared test conditions. Exposure starts at day 0 of differentiation and is continued over five days of differentiation until the experiment is terminated. Cells are fed with fresh medium at day 3 of differentiation. Therefore, half of the test condition solution (e.g. solvent control or compound dilution) is replaced by freshly prepared test condition solution.Test Method: Migration distance and cytotoxicity is determined after 72 hours based on brightfield images of each well. The assay is terminated by the assessment of cell viability and cytotoxicity as well as cell fixation after 120 h. Immunocytochemistry is performed for Hoechst positive nuclei, TUBB3 positive neurons and O4 positive oligodendrocytes. On the ICC images, migration after 120 hours, neuronal and oligodendrocyte number, neuronal morphology and neuron/oligodendrocyte specific migration is assessed. immunocytochemical staining (ICC) generates an image for each sphere. The plates are scanned using an automated high content imaging device and all nuclei and their positions are determined automatically based on their intensity and size. Images are imported to the Omnisphero software to run the image analysis that measures the following endpoints. The method is set up for 8 test conditions including 7 compound concentrations and one SC. […]

Assay [4] in a line: IUF_NPC2-5_cytotoxicity_72hr: Cytotoxicity Assessment at 72 hours in the Leibniz Research Institute for Environmental Medicine (IUF) Neural Progenitor Cell Migration and Differentiation Assay for Cytotoxicity (NPC2-5) (AID 2284306).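 Further: LDH release into supernatant measured by resorufin fluorescence marking membrane damage.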 A digest of the protocol:
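hNPC spheres (0.3 mm), PDL/laminin, DMEM/F12 3:1 + 1% N2; cpd from d0, 7 concs + SC, DMSO max 0.1%; half-medium refresh d3. Readout: supernatant LDH via resorufin fluorescence (RFU), 72 h; gain-of-signal fit.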

A short description of assay [5]: IUF_NPC2-5_cytotoxicity_120hr: Cytotoxicity Assessment at 120 hours in the Leibniz Research Institute for Environmental Medicine (IUF) Neural Progenitor Cell Migration and Differentiation Assay (NPC2-5) (AID 2284307).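 On AC50: LDH released into supernatant as membrane damage marker via resorufin fluorescence.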 The method, then:
IUF_NPC2-5 is a cell-based, multiplexed assay that uses hNPC, a human primary neural progenitor cells, with measurements taken at 72 or 120 hours after chemical dosing in a 96-well plate. Human neural progenitor cells (hNPC) are generated from human fetal brain cortex at gestational week (GW) 16-19. In the neural progenitor cell migration and differentiation assay (NPC2-5), hNPCs grown as spheres are plated on an extracellular matrix and migrate and differentiate out of the sphere core. The processes radial glia migration, neuronal and oligodendrocyte migration as well as neuronal differentiation, neuronal morphology and oligodendrocyte differentiation are studied using automated phase contrast imaging and automated fluorescence imaging in combination with high content image analysis. In parallel, the cell viability is assessed using an alamar blue viability assay and the cytotoxicity using a lactate dehydrogenase dependent membrane integrity assay.IUF_NPC2-5_cytotoxicity_120hr is one of 12 assay components measured from the IUF_NPC2-5 assay. It is designed to measure cytotoxicity at 120hr due to loss of membrane integrity. LDH measurements are performed from medium supernatants of each well and are based on the reduction of resazurin to resorufin measured as fluorescence signal (relative fluorescence unit) in a multiplate reader. Data from the IUF_NPC2-5_cytotoxicity_120hr component was analyzed at the endpoint IUF_NPC2-5_cytotoxicity_120hr in the positive analysis fitting direction relative to the dynamic range and baseline of activity. Using a type of viability reporter, gain-of-signal activity can be used to understand cytotoxicity effects.
as §1, with “endpoints.” for “endpoints. The method is set up for 8 test conditions including 7 compound concentrations and one SC.”

Assay [6] in a line: IUF_NPC2-5_cell_number_120hr: Cell Number Assessment at 120 hours in the Leibniz Research Institute for Environmental Medicine (IUF) Neural Progenitor Cell Migration and Differentiation Assay (NPC2-5) (AID 2284308; active means hit-call score of the fitted dose curve at least 0.9, where 1 is the maximum; inactive means score below 0.9;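 further: count of Hoechst-stained nuclei in migration zone around plated human neural progenitor spheres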). The method, then:
IUF_NPC2-5 is a cell-based, multiplexed assay that uses hNPC, a human primary neural progenitor cells, with measurements taken at 72 or 120 hours after chemical dosing in a 96-well plate. Human neural progenitor cells (hNPC) are generated from human fetal brain cortex at gestational week (GW) 16-19. In the neural progenitor cell migration and differentiation assay (NPC2-5), hNPCs grown as spheres are plated on an extracellular matrix and migrate and differentiate out of the sphere core. The processes radial glia migration, neuronal and oligodendrocyte migration as well as neuronal differentiation, neuronal morphology and oligodendrocyte differentiation are studied using automated phase contrast imaging and automated fluorescence imaging in combination with high content image analysis. In parallel, the cell viability is assessed using an alamar blue viability assay and the cytotoxicity using a lactate dehydrogenase dependent membrane integrity assay.IUF_NPC2-5_cell number_120hr is one of 12 assay components measured from the IUF_NPC2-5 assay. The cell number at 120 hr is assessed as the number of all Hoechst-positive nuclei identified in the migration area (see IUF_NPC2a_ glia_migration_120hr).Data from the IUF_NPC2-5_cell_number_120hr component was analyzed at the endpoint IUF_NPC2-5_cell_number_120hr in the positive analysis fitting direction relative to DMSO as the negative control and baseline of activity. Using a type of viability reporter, gain or loss-of-signal activity can be used to understand viability effects.
as §1, with “SC. The test conditions are prepared in a serial dilution from the stock solution.” for “SC.”

Assay [7] in a line: IUF_NPC2-5_viability_120hr: Viability Assessment at 120 hours in the Leibniz Research Institute for Environmental Medicine (IUF) Neural Progenitor Cell Migration and Differentiation Assay (NPC2-5) (AID 2284312; active means hit-call score of the fitted dose curve at least 0.9, where 1 is the maximum; inactive means score below 0.9). The essentials: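 Human fetal neural progenitor spheres (0.3 mm) plated on poly-D-lysine/laminin in N2 differentiation medium, exposed 120 h with half-medium refresh at day 3. Viability by alamar blue resazurin fluorescence; 7 concentrations, DMSO max 0.1%.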

The nature of assay [8]: VALA_TUBIPS_Agonist_TubuleLength: VALA Sciences human iPS-derived Endothelial Tubule Formation (TUBIPS) Agonism Assay (AID 2284311). The essentials: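 Agonist-mode readout is the gain in imaged tubule length versus DMSO baseline. It was measured by fluorescence high-content imaging 72 h after dosing human iPSC-derived endothelial cells.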
A short description of assay [9]: VALA_TUBIPS_Antagonist_TubuleLength: VALA Sciences human iPS-derived Endothelial Tubule Formation (TUBIPS) Antagonist Assay (AID 2284313). The essentials:
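Tubule length was quantified by high-content imaging of CD31- and nuclear-stained cells, with 0.1% DMSO as neutral and 100 uM suramin as inhibition control. Compounds were applied for 3 days, in 10 ng/ml VEGF, to cultures pre-grown 3 days.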

Read-out in another assay: CD69, CD69 (gene 969)
Briefly: BSK_LPS_CD69: BioMAP Diversity Plus: LPS Assay for CD69 Biomarker Activity (AID 2284303; active means hit-call score of the fitted dose curve at least 0.9, where 1 is the maximum; inactive means score below 0.9). As to conditions: primary human HUVEC with PBMC. A digest of the protocol:
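CD69 surface levels were read by ELISA after 24 h chemical treatment of an LPS-stimulated HUVEC plus PBMC co-culture; positive-direction fit against DMSO vehicle.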

As for `CC1(C)[C@H](C(=O)O[C@H](C#N)c2cccc(Oc3ccccc3)c2)[C@@H]1/C=C(\Cl)C(F)(F)F`, the compound was classed as inactive in assay [1], in [3], in assay [4], in assay [5] and in assay [7]. Also, the concentration at half-maximal activity (AC50) was 0.983 µM (active) in [2] and 0.586 µM (active) in assay [6].
As to `Cc1ccccc1OP(=O)(Oc1ccccc1C)Oc1ccccc1C`, the compound was classed as inactive in assay [1], in [3], in [4], in [6] and in assay [7]. Further, in assay [2], the AC50 is 6.47 µM (active).
`OC(Cc1ccccc1Cl)(Cn1[nH]cnc1=S)C1(Cl)CC1` (stereo unspecified): the AC50 in assay [1] was 36.1 µM (active); in [2], 0.507 µM (active); in assay [3], 40.3 µM (active); in assay [5], 126 µM (active); in [7], 35.8 µM (active). Moreover, the outcome in [4] and in [6] was inactive.
On to `Nc1ncn[nH]1`, for which the result in [8] and in [9] was inactive.
Take `O=C(Cc1ccccc1)OCCc1ccccc1`: the result in the assay with CD69, CD69 (gene 969) was inactive.
Turning to `Cc1cc(C(F)(C(F)(F)F)C(F)(F)F)ccc1NC(=O)c1cccc(I)c1C(=O)NC(C)(C)CS(C)(=O)=O`, the compound was called inactive in [1], in assay [3], in assay [4], in [6] and in assay [7]. The concentration at half-maximal activity (AC50) is 4.22 µM (active) in assay [2] and 1.5 µM (active) in assay [5].
As to `CCOCn1c(-c2ccc(Cl)cc2)c(C#N)c(Br)c1C(F)(F)F`, the AC50 in assay [1] is 14.4 µM (active); in assay [2], 5.56 µM (active); in assay [3], 13.4 µM (active); in [4] it was 50 µM (active); in assay [5], 41.7 µM (active); in assay [6], 84.8 µM (active). Moreover, the call in [7] was inactive.
For the compound `CCCCOC(=O)COC(=O)c1ccccc1C(=O)OCCCC`, in the assay with CD69, CD69 (gene 969), the result was inactive.
`O=S1OC[C@@H]2[C@H](CO1)[C@]1(Cl)C(Cl)=C(Cl)[C@@]2(Cl)C1(Cl)Cl` (stereo partly specified): the outcome in assay [1], in assay [3], in assay [4], in assay [5], in [6] and in assay [7] was inactive. Moreover, the AC50 in [2] is 0.789 µM (active).
As to `CC(C)[C@@H](Nc1ccc(C(F)(F)F)cc1Cl)C(=O)OC(C#N)c1cccc(Oc2ccccc2)c1` (stereo partly specified), the call in assay [1], in assay [3], in assay [4], in assay [5], in assay [6] and in assay [7] was inactive. For the same compound, the AC50 in [2] was 3.8 µM (active).
Take `OCCCCO`: the outcome in the assay with CD69, CD69 (gene 969) was inactive.
In the case of `CS(=O)(=O)c1ccc(C(=O)C2C(=O)CCCC2=O)c(Cl)c1COCC(F)(F)F`, the call in assay [1], in [2], in assay [3], in [4], in [5] and in assay [6] was inactive. Further, the outcome in assay [7] was inactive.
In the case of `CNC(=O)CSP(=O)(OC)OC`, the call in assay [1], in assay [3], in [4], in [5], in assay [6] and in [7] was inactive.
